This is an account of results in PubChem BioAssay.

The structures appear in SMILES notation.

The test has as its system Human papillomavirus type 1a protein E7 (residues 44-93). Briefly: small molecules binding HPV E7 44-93 – biochemical, small-molecule microarray, residues 44-93, 635 nm fluorescence, primary screen (AID 1108).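 Further: E7 fragment applied at 1 µg/mL in TBST for 1 h at 4 C; score combines spot fluorescence with its signal to noise ratio.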 The note with it: fluorescence 635 nm, higher = more signal.
For `CCOC(=O)[C@H](Cc1ccccc1)NC(=O)CCC1CC(OC(=O)NCCc2ccc(F)cc2)CC2(CCCC(COC(=O)NCc3cccc(C(F)(F)F)c3)O2)O1` (stereo partly specified), the composite z-score was 1.3. On to `C[C@H]1CC[C@@H](C(=O)O)N[C@@H]1c1ccc(C#Cc2ccccc2)cc1`, for which the composite z-score is 0.942. To `C[C@H]1CC[C@H]2C(=O)OC(COc3ccc(C(C)(C)C)cc3)CN2[C@@H]1c1ccc(Br)cc1` (stereo partly specified) belongs 1.1; to `OC[C@H]1O[C@H](C#Cc2ccccc2)C=C[C@@H]1O`, 0.0191. The molecule `CC(C)(C)N1C(=O)[C@H]2[C@H]3[C@H](O)[C@H](O)CC(=NOC[C@@H](O)COCc4ccco4)[C@@H]3CC[C@H]2C1=O` came in with a composite z-score of -0.266. On to `COC(=O)[C@H](C)NC(=O)CCC1CC(OC(=O)NCc2ccc3c(c2)OCO3)CC2(CCCC(COC(=O)NCc3ccccc3)O2)O1` (stereo partly specified), for which the composite z-score was found to be 1.25. `O=C1[C@H]2[C@H]3[C@H](O)[C@H](O)CC(=NOC[C@@H](O)COCc4ccco4)[C@@H]3CC[C@H]2C(=O)N1Cc1ccccc1` registered a composite z-score of 1.48. Then `COc1ccc(COC(=O)NN=C2C[C@@H](O)[C@@H](O)[C@@H]3[C@@H]4C(=O)N(C5CCCCC5)C(=O)[C@@H]4CC[C@@H]23)cc1`, with 0.14; and `CC(=O)OC[C@H]1O[C@@H](ON=C(C)CCN2CCCCc3nc(C)c(C)cc32)[C@H](OC(C)=O)[C@@H](OC(C)=O)[C@@H]1OC(C)=O`, with 1.16. To `CCOC(=O)[C@H](CC(C)C)NC(=O)CCC1CC(OC(=O)NCc2ccc3c(c2)OCO3)CC2(CCCC(COC(=O)NCCOC)O2)O1` (stereo partly specified) belongs 0.522. As for `CO[C@H]1COC(=O)[C@H](C)COC(=O)[C@@H](OCc2ccccc2)C=C[C@@H]1C`, the composite z-score is -0.0848.
